# In PubChem BioAssay (NCI):
# Compounds without any hit were thinned out: in the full panel of roughly 83,000, 20% have a hit.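 Treatment: one concentration, 48 hours, 96-well format. Scoring: percent growth, with anything below 10 considered active.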 Calls of active or inactive are those of the source.
# Columns and labels:
# Experiment in all cases: NCI-60 one-dose screen, 48 h (100 = growth as untreated, 0 = no growth, -100 = all killed)
# Conditions in all cases: 10 µM unless noted
# DU-145 prostate = tested on: DU-145 prostate
# K-562 leukemia = tested on: K-562 leukemia
# MALME-3M melanoma = tested on: MALME-3M melanoma
# MDA-MB-231 breast = tested on: MDA-MB-231 breast
# RXF 393 renal = tested on: RXF 393 renal
# SF-268 CNS = tested on: SF-268 CNS
# SF-295 CNS = tested on: SF-295 CNS
# SF-539 CNS = tested on: SF-539 CNS
# UACC-257 melanoma = tested on: UACC-257 melanoma
# M14 melanoma = tested on: M14 melanoma
# HCT-15 colon = tested on: HCT-15 colon
# HT29 colon = tested on: HT29 colon
# SNB-75 CNS = tested on: SNB-75 CNS
# SNB-19 CNS = tested on: SNB-19 CNS
# U251 CNS = tested on: U251 CNS
# PC-3 prostate = tested on: PC-3 prostate
# SK-MEL-5 melanoma = tested on: SK-MEL-5 melanoma
# UACC-62 melanoma = tested on: UACC-62 melanoma
# LOX IMVI melanoma = tested on: LOX IMVI melanoma
# SK-MEL-28 melanoma = tested on: SK-MEL-28 melanoma
Structure (SMILES),growth (DU-145 prostate),growth (K-562 leukemia),growth (MALME-3M melanoma),growth (MDA-MB-231 breast),growth (RXF 393 renal),growth (SF-268 CNS),growth (SF-295 CNS),growth (SF-539 CNS),growth (UACC-257 melanoma),growth (M14 melanoma),growth (HCT-15 colon),growth (HT29 colon),growth (SNB-75 CNS),growth (SNB-19 CNS),growth (U251 CNS),growth (PC-3 prostate),growth (SK-MEL-5 melanoma),growth (UACC-62 melanoma),growth (LOX IMVI melanoma),growth (SK-MEL-28 melanoma)
CSc1nc(N)c(N=Nc2ccc(S(=O)(=O)Nc3nnc(C)s3)cc2)c(=O)[nH]1,101% (inactive),138% (inactive),109% (inactive),103% (inactive),110% (inactive),101% (inactive),133% (inactive),109% (inactive),117% (inactive),101% (inactive),109% (inactive),104% (inactive),107% (inactive),103% (inactive),119% (inactive),97.5% (inactive),104% (inactive),94.3% (inactive),118% (inactive),108% (inactive)
CC1Cc2c(Cl)ncnc2N(C)c2ccccc21 (stereo not given),65.6% (inactive),37.6% (inactive),0.822% (active),-33.8% (active),13.6% (inactive),24.4% (inactive),19.9% (inactive),33% (inactive),11.5% (inactive),14.7% (inactive),12.6% (inactive),-24.1% (active),82.8% (inactive),28.4% (inactive),19.6% (inactive),16.3% (inactive),-75.1% (active),13.5% (inactive),-43.6% (active),20.9% (inactive)
Cc1nc(Cl)c2c(n1)N(C)c1ccc(Cl)cc1C(C)C2 (stereo not given),105% (inactive),77.3% (inactive),95.6% (inactive),77.1% (inactive),101% (inactive),88.9% (inactive),91.2% (inactive),96.5% (inactive),88% (inactive),86.9% (inactive),90.5% (inactive),83.8% (inactive),66.1% (inactive),90.5% (inactive),90.1% (inactive),73.5% (inactive),82.5% (inactive),65% (inactive),92.3% (inactive),105% (inactive)
CCCCCN(CCCCC)CCCCCCCCN1CCCc2ccccc21,101% (inactive),7.49% (active),99.2% (inactive),90.9% (inactive),115% (inactive),86.9% (inactive),80.1% (inactive),107% (inactive),95.2% (inactive),89.8% (inactive),89.7% (inactive),25.6% (inactive),76.6% (inactive),102% (inactive),101% (inactive),79.5% (inactive),100% (inactive),101% (inactive),61.4% (inactive),105% (inactive)
O=C(Nc1cccc(C2=NCCN2)c1)c1cccc(C(=O)Nc2cccc(C3=NCCN3)c2)c1,107% (inactive),96.6% (inactive),97.1% (inactive),101% (inactive),102% (inactive),96.4% (inactive),99% (inactive),95.7% (inactive),95.8% (inactive),99% (inactive),97.6% (inactive),110% (inactive),86.2% (inactive),98% (inactive),101% (inactive),99% (inactive),99.1% (inactive),94.3% (inactive),91.4% (inactive),102% (inactive)
CCN(CC)c1ccc2cc(C(Nc3ccc(Cl)cc3)c3nnnn3C(C)(C)C)c(=O)oc2c1 (stereo not given),93.6% (inactive),78.9% (inactive),98.1% (inactive),90.8% (inactive),86.9% (inactive),80.6% (inactive),95.9% (inactive),94.8% (inactive),92.2% (inactive),97.6% (inactive),91.8% (inactive),90.7% (inactive),68.5% (inactive),87% (inactive),82.6% (inactive),71.5% (inactive),80% (inactive),70% (inactive),72.4% (inactive),95.8% (inactive)
CC(C)[C@H]1CCC2=C3CC[C@]45OC(=O)[C@@]6(CCC(C)(C)C[C@H]64)CC[C@@]5(C)[C@]3(C)CC[C@@]21C,83.3% [100 µM] (inactive),45.3% [100 µM] (inactive),91.6% [100 µM] (inactive),61.2% [100 µM] (inactive),78.6% [100 µM] (inactive),75.6% [100 µM] (inactive),88.7% [100 µM] (inactive),71.6% [100 µM] (inactive),77.1% [100 µM] (inactive),86.3% [100 µM] (inactive),85.8% [100 µM] (inactive),42.2% [100 µM] (inactive),30.4% [100 µM] (inactive),71.6% [100 µM] (inactive),66.5% [100 µM] (inactive),39.3% [100 µM] (inactive),42.6% [100 µM] (inactive),59.3% [100 µM] (inactive),78.8% [100 µM] (inactive),87.4% [100 µM] (inactive)
O=C(OCc1ccc2c(Cl)cc(Cl)c(O)c2n1)N1CCNCC1,47.7% (inactive),19.1% (inactive),64.6% (inactive),54.3% (inactive),45.4% (inactive),35% (inactive),24.2% (inactive),52.4% (inactive),40.5% (inactive),43.6% (inactive),18.5% (inactive),80.6% (inactive),48.4% (inactive),37% (inactive),16.2% (inactive),29.8% (inactive),35.7% (inactive),24.5% (inactive),32.7% (inactive),70.4% (inactive)
C=CC1=C(C)C2=NC1=CC1=NC(=CC3=C(C)C4=C(O)C(C(=O)O)C(=C5NC(=C2)C(C)C5CCC(=O)O)C4=N3)C(CC)=C1C (stereo not given),113% (inactive),106% (inactive),125% (inactive),121% (inactive),125% (inactive),107% (inactive),116% (inactive),106% (inactive),115% (inactive),104% (inactive),105% (inactive),105% (inactive),94.5% (inactive),112% (inactive),124% (inactive),89.3% (inactive),102% (inactive),107% (inactive),108% (inactive),104% (inactive)
CC(C)=CCC[C@](C)(O)[C@H]1CC[C@]2(C)[C@@H]1CC[C@@H]1[C@@]3(C)CC[C@H](OC(=O)CCC(=O)O)C(C)(C)[C@@H]3CC[C@]12C,40.8% [100 µM] (inactive),24.2% [100 µM] (inactive),10.5% [100 µM] (inactive),13.5% [100 µM] (inactive),37.8% [100 µM] (inactive),52% [100 µM] (inactive),4.05% [100 µM] (active),31% [100 µM] (inactive),28.3% [100 µM] (inactive),30.2% [100 µM] (inactive),19.3% [100 µM] (inactive),2.98% [100 µM] (active),43.3% [100 µM] (inactive),24.1% [100 µM] (inactive),2.41% [100 µM] (active),27.4% [100 µM] (inactive),-41.3% [100 µM] (active),-75.4% [100 µM] (active),-64.1% [100 µM] (active),-46% [100 µM] (active)
CCCCC(CCCCCC(CCCC)C1NC(C)Cc2cc(OC)c(OC)cc21)C1NC(C)Cc2cc(OC)c(OC)cc21 (stereo not given),-100% (active),-76.8% (active),-73.4% (active),-67.4% (active),-89.4% (active),-88.6% (active),-70.7% (active),-95.8% (active),-80.6% (active),-90.2% (active),-95.5% (active),-86.3% (active),-99.9% (active),-69.8% (active),-94.7% (active),-60.8% (active),-96.1% (active),-70% (active),-99.1% (active),-98% (active)
CC1(C)CC[C@]2(C(=O)O)CC[C@]3(C)[C@H](CC[C@@H]4[C@@]5(C)CCC(=O)C(C)(C)[C@@H]5CC[C@]43C)[C@H]2[C@H]1OC(=O)C(F)(F)F,-53.4% [100 µM] (active),1.66% [100 µM] (active),-65% [100 µM] (active),-62.3% [100 µM] (active),-82.1% [100 µM] (active),-92.4% [100 µM] (active),-62.5% [100 µM] (active),-86% [100 µM] (active),-87% [100 µM] (active),-35.2% [100 µM] (active),-64% [100 µM] (active),-37.7% [100 µM] (active),-36.5% [100 µM] (active),-78.4% [100 µM] (active),-71.4% [100 µM] (active),-56.4% [100 µM] (active),-94.2% [100 µM] (active),-85.2% [100 µM] (active),-99.1% [100 µM] (active),-58.5% [100 µM] (active)
CCOC(=O)c1nn(C2CCCCO2)c2ccc(NC(=O)CN3CCOCC3)cc12 (stereo not given),107% (inactive),90.4% (inactive),104% (inactive),102% (inactive),122% (inactive),97.5% (inactive),101% (inactive),98.1% (inactive),98.8% (inactive),102% (inactive),106% (inactive),116% (inactive),80.7% (inactive),98.8% (inactive),97.9% (inactive),107% (inactive),102% (inactive),102% (inactive),98.2% (inactive),109% (inactive)
C=CCCCCCCCCC(=O)OC(C)C,101% (inactive),107% (inactive),78.9% (inactive),97.4% (inactive),93.2% (inactive),96.9% (inactive),98.8% (inactive),104% (inactive),94.9% (inactive),96.4% (inactive),99.1% (inactive),98.6% (inactive),103% (inactive),105% (inactive),96.1% (inactive),99.7% (inactive),95.9% (inactive),105% (inactive),100% (inactive),104% (inactive)
